Records with an inconclusive call do not appear. Calls of active or inactive are those of the source. How the source made its calls: active means hit-call score of the fitted dose curve at least 0.9, where 1 is the maximum; inconclusive means response in the unintended direction; inactive means score below 0.9.
Tests used:
[1] = biological target: human Constitutive Androstane Receptor (CAR), NR1I3 (gene 9970) (UniProt Q14994); assay: NVS_NR_hCAR_Antagonist: NovaScreen (NVS) Nuclear Receptor Binding Assay for human Constitutive Androstane Receptor Antagonism (CAR) (AID 2283344)
Chain of human Constitutive Androstane Receptor (CAR), NR1I3 (gene 9970) (Q14994 whole entry, looked up): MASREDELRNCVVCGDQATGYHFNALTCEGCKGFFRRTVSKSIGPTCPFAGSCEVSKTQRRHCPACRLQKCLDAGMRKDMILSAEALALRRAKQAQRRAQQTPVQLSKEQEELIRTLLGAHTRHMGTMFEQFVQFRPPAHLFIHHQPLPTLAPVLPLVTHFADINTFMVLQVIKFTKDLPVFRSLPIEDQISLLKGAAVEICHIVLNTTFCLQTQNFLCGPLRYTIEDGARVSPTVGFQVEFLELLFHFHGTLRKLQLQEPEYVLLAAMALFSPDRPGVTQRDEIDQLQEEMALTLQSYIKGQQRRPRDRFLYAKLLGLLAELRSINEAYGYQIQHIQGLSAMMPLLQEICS
In short: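 Cell-free TR-FRET binding read 1 h after dosing, antagonist mode; loss of signal versus DMSO baseline. Primary screen in duplicate at a single 25 uM; actives retested in concentration series.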

[2] = biological target: Bile acid receptor (Homo sapiens) (UniProt Q96RI1); assay: NVS_NR_hFXR_Agonist: NovaScreen (NVS) Nuclear Receptor Binding Assay for human Farnesoid X Receptor Agonism (FXR) (AID 2283347)
Chain of Bile acid receptor (Homo sapiens) (Q96RI1 whole entry, looked up): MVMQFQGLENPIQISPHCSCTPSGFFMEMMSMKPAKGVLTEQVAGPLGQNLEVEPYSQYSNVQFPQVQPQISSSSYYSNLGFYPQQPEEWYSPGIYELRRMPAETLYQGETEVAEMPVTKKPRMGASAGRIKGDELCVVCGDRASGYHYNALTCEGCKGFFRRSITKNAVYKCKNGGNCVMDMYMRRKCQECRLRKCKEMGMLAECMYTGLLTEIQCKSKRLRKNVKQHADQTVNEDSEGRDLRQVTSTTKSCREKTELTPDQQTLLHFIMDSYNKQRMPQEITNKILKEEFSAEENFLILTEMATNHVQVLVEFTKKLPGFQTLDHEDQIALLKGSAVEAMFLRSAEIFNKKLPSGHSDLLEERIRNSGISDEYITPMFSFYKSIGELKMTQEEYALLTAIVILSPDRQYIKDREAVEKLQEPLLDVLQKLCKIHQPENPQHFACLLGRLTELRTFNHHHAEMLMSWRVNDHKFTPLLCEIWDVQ
Protocol: NVS_NR_hFXR_Agonist is a biochemical, single-readout assay that uses extracted gene-proteins in a cell-free assay. Measurements were taken 1 hour after chemical dosing in a 384-well plate.NVS_NR_hFXR_Agonist is one of one assay component(s) measured or calculated from the NVS_NR_hFXR_Agonist assay. It is designed to make measurements of fluorescent resonance energy transfer, a form of binding reporter, as detected with fluorescent resonance energy transfer signals by Time-Resolved Fluorescence Resonance Energy Transfer (TR-FRET) technology.Data from the assay component NVS_NR_hFXR_Agonist was analyzed into 1 assay endpoint. This assay endpoint, NVS_NR_hFXR_Agonist, was analyzed in the positive analysis fitting direction relative to DMSO as the negative control and baseline of activity. Using a type of binding reporter, gain-of-signal activity can be used to understand changes in the binding as they relate to the gene NR1H4. Furthermore, this assay endpoint can be referred to as a primary readout, because the performed assay has only produced 1 assay endpoint. To generalize the intended target to other relatable targets, this assay endpoint is annotated to the nuclear receptor intended target family, where the subfamily is non-steroidal.
Binding assays used specific radioligands (tritiated, iodinated) with non-radioactive competitive displacement ligands in agonist or antagonist protocols (as indicated) and various reference compounds and inhibitors to titrate specific binding to receptors and transporters. Most enzyme assays (CYPs, kinases, phosphatases, proteases, HDACs) used recombinant protein and specific substrates (fluorescence mostly, some colorimetric and radioactive) and inhibitors, followed by a biochemical separation of substrate and product. All assays for the biochemical HTS were initially run in duplicate at a single concentration (10 uM for CYP450 assays and 25 uM for all others). […] Each assay was run with positive and negative controls, and concurrent controls on every plate. […]

[3] = biological target: Estrogen receptor (Homo sapiens) (UniProt P03372); assay: OT_ER_ERaERa_1440: Odyssey Thera (OT) 24-hour HEK293T Protein-Complementation Assay for Estrogen Receptor-alpha/-alpha Homodimer (AID 2283349);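 further: hits raise fluorescence above DMSO for agonists and antagonists alike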
Chain of Estrogen receptor (Homo sapiens) (P03372 whole entry, looked up, the tested form may be a part): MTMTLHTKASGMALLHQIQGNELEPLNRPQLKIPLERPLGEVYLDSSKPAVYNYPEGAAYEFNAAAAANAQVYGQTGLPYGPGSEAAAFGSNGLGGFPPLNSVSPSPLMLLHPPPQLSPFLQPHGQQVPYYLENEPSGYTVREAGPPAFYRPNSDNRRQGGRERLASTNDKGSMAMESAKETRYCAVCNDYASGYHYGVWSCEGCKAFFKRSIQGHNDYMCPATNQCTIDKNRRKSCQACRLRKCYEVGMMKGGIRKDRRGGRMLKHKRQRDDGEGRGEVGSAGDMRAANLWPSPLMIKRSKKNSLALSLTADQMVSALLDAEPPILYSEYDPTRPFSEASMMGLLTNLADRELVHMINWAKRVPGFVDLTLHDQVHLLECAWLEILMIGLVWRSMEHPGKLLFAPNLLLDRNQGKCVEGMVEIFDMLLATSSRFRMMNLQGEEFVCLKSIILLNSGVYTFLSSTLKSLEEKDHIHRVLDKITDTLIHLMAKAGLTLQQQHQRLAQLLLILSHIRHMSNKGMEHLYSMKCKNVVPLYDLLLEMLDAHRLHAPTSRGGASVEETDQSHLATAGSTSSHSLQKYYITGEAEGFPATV
In short: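 Readout is the rise in mean fluorescence from reporter fragment complementation when ERα LBD (aa 310-547) units dimerize in HEK293T cells. Measured 24 h after dosing and analysed as increase over DMSO control.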

[4] = biological target: Estrogen receptor (Homo sapiens) (UniProt P03372); assay: OT_ER_ERaERa_0480: Odyssey Thera (OT) 8-hour HEK293T Protein-Complementation Assay for Estrogen Receptor-alpha/-alpha Homodimer (AID 2283351);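 further: rise in fluorescence from reassembled reporter fragments on ERα LBD homodimer in nucleus or whole cell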
In short: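 HEK293T cells stably expressing the human ERα ligand-binding domain (aa 310-547) as a homodimer PCA were dosed with compound for 8 h. Gain of fluorescence intensity versus DMSO vehicle was read by laser scanning cytometry.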

[5] = biological target: Estrogen receptor (Homo sapiens) + Estrogen receptor beta (Homo sapiens) (UniProt P03372+Q92731); assay: OT_ER_ERaERb_0480: Odyssey Thera (OT) 8-hour HEK293T Protein-Complementation Assay for Estrogen Receptor-alpha/-beta Heterodimer (AID 2283352)
Chain of Estrogen receptor (Homo sapiens) + Estrogen receptor beta (Homo sapiens) (P03372 whole entry, looked up, the tested form may be a part): as above
Chain of Estrogen receptor (Homo sapiens) + Estrogen receptor beta (Homo sapiens) (Q92731 whole entry, looked up, the tested form may be a part): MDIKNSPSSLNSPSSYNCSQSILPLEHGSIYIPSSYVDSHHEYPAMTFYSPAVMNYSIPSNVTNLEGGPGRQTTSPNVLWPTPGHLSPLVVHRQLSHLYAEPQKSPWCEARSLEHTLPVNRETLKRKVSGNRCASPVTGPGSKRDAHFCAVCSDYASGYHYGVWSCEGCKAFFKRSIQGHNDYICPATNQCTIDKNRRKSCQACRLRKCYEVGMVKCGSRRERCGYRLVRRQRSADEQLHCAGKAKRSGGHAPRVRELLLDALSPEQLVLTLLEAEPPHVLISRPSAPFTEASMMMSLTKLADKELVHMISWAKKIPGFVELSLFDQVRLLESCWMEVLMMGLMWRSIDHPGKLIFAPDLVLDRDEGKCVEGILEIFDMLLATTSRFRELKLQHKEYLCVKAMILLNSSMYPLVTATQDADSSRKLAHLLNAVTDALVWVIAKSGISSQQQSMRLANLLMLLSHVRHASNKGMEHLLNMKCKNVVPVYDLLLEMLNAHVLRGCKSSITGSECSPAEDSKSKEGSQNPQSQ
In short: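 HEK293T protein-fragment complementation assay of ER-alpha/ER-beta LBD heterodimerisation, read 8 h after dosing. Mean nuclear/cytoplasmic fluorescence intensity measured by laser scanning cytometry; gain of signal fitted relative to DMSO.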

[6] = biological target: chimpanzee Androgen Receptor (AR), AR (gene 747460) (UniProt O97775); assay: NVS_NR_cAR: NovaScreen (NVS) Nuclear Receptor Binding Assay for chimpanzee Androgen Receptor (AR) (AID 2283346);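 further: radioligand displacement from AR measured by scintillation counting in a cell-free assay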
Chain of chimpanzee Androgen Receptor (AR), AR (gene 747460) (O97775 whole entry, looked up): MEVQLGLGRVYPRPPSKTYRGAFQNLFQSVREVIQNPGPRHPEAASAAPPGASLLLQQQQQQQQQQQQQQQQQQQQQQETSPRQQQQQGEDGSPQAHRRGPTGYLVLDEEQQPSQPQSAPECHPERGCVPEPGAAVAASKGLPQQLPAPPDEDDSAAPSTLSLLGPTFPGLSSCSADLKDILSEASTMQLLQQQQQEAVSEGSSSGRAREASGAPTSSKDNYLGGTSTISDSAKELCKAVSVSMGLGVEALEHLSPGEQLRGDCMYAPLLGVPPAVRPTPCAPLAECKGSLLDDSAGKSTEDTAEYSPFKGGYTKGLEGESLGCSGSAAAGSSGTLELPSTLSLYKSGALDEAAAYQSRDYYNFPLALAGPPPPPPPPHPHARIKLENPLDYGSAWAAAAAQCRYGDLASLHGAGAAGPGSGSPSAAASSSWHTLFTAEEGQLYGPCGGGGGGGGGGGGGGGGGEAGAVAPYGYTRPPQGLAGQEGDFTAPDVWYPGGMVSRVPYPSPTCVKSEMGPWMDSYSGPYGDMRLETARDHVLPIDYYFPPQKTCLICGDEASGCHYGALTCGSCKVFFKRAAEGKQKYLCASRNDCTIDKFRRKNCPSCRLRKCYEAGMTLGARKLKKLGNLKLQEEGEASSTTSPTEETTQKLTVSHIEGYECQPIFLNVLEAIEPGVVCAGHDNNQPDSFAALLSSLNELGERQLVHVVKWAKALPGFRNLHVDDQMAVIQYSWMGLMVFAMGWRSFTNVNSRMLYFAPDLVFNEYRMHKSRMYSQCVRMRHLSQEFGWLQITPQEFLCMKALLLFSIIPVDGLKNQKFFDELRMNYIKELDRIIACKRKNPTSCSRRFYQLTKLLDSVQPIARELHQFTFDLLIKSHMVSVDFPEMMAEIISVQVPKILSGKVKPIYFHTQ
In short: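 Cell-free radioligand displacement using receptor protein extracted from Sf9/Sf21 cells; bound radioligand measured by scintillation counting 72 hours after chemical dosing. Loss of signal versus DMSO baseline indicates binding; primary screen single-concentration in duplicate at 25 uM, actives followed in concentration series.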

## CC(COc1ccc(Oc2ccccc2)cc1)Oc1ccccn1 (stereo not given)
[1]
  outcome: inactive

## N#CSCSC#N
[1]
  outcome: inactive
[2]
  outcome: inactive

## CSc1nc(NC(C)C)nc(NC(C)C)n1
[3]
  outcome: inactive
[4]
  outcome: inactive
[5]
  outcome: inactive

## Nc1c(Cl)cc([N+](=O)[O-])cc1Cl
[6]
  AC50: 15.4 µM (active)
[2]
  outcome: inactive
[3]
  outcome: inactive
[4]
  outcome: inactive
[5]
  outcome: inactive

## CCCCOC(=O)c1ccccc1C(=O)O
[2]
  outcome: inactive

## CCC(=O)Nc1ccc(Cl)c(Cl)c1
[1]
  outcome: inactive
[6]
  AC50: 12.4 µM (active)

## CON=C(C(=O)OC)c1ccccc1CON=C(C)c1cccc(C(F)(F)F)c1
[1]
  outcome: inactive

Source: PubChem BioAssay (EPA / NIEHS)
